Bioassay records from PubChem.
Cruzain inh noDet = cruzain (T. cruzi) inhibition without detergent; purified cruzain, Z-FR-AMC fluorescence, no detergent; 200,000 compounds, 2.3% hits; Potency, µM, inactives show max response, negative = inhibition, hits mostly inhibitors;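 also: plate controls were enzyme without inhibitor for no effect and buffer without enzyme for full effect; nearly all actives have a fitted effect of over 40% in size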
Target sequence (P25779 123-467 limits assumed): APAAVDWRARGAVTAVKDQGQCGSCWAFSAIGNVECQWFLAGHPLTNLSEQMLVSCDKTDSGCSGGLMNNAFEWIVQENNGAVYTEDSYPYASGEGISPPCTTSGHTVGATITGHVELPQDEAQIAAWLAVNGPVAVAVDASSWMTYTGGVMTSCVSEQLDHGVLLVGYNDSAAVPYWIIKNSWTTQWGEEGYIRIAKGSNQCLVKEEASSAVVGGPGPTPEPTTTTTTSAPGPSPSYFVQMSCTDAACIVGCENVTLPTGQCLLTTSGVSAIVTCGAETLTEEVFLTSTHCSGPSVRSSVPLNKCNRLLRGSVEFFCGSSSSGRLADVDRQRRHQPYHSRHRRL
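Detergent-free condition (0.00005% Triton X-100) in acetate buffer pH 5.5 with DTT. 1.5 nM enzyme and compound were pre-mixed 15 min, then 2 uM Z-FR-AMC substrate added; reaction progress from fluorescence change between first and third reads (60 s).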
NS1 inh = blocks influenza NS1 protein function; Potency, µM (highest dose often 46.1 µM), for inactives: at the top dose activity, positive = more growth; 270,000 compounds, 0.4% hits; AID 2326; calls by dose curve; also: actives are rising curves; nearly all actives have a fitted effect of over 50% in size
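OD600 was taken as the measure of yeast growth restored by compound in an NS1-expressing S. cerevisiae strain. Cells had been washed out of glucose medium and diluted 1:100 into galactose -URA medium, pH 6.0.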
Cruzain Triton = cruzain (T. cruzi) inhibition with detergent. P25779. purified cruzain, Z-FR-AMC fluorescence, 0.01% Triton. Potency, µM, for the others: max response, negative = inhibition, usual class: inhibitors. 200,000 compounds, 0.43% hits;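 also: plate controls were neutral wells for no effect and buffer without enzyme for full effect; nearly all actives have a fitted effect of over 40% in size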
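Cysteine protease activity tested under reducing, mildly acidic conditions (100 mM sodium acetate pH 5.5, 5 mM DTT) plus 0.01% Triton X-100. Cruzain 1.5 nM; substrate Z-FR-AMC 2 uM; 15 min compound preincubation at room temperature.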
* = called active by the depositor; ? = inconclusive; · = not tested or not shown. The sample as a whole holds a higher share of hits than the screen did. Unless noted, calls follow the shape of the dose curve; as a rule, active = well fitted curve in the direction sought with a large enough effect; inconclusive = small, poorly fitted or top-dose-only effect, or another doubt; inactive = no such curve, though single readings can be large; an effect the other way counts as inactive or inconclusive. Potency is read from the fitted curve at half-maximal effect.

SMILES	Cruzain inh noDet	NS1 inh	Cruzain Triton
CCOc1ccc(S(=O)(=O)c2c(C(=O)c3ccccc3)cnc3cc4c(cc23)OCCO4)cc1	32µM*	?	-6%
CCOC(=O)c1cnc(-n2nc(C)cc2C)nc1NNc1nc(C)cc(C)n1	·	-2%	·
Cc1nc(SCc2nc3ccccc3[nH]2)c2oc3ccccc3c2n1	16µM*	-172%	?
O=C(N=C1SCC(=O)N1c1ccccc1)c1ccco1	3%	9%	-7%
COc1ccc(OC)c(-n2c(C)cc(C=O)c2C)c1	·	-2%	·
CCOC(=O)c1c(C#N)c(SCC(=O)Nc2ccc(OC)cc2)nc2c1CN(CC)CC2	25µM*	9%	-3%
COc1ccc(-c2nc3sc(CCNC(=O)c4cc(OC)c(OC)c(OC)c4)c(C)n3n2)cc1	?	·	-2%
CN1CCN(c2ncnc3ccc(-c4cccc(NS(C)(=O)=O)c4)cc23)CC1	-3%	·	0%
c1ccc2c[n+](CCCC[n+]3ccc4ccccc4c3)ccc2c1	-1%	0%	3%
CCn1c(O)c(/C=C2\C=NN=C2c2ccc(C)cc2)sc1=S	13µM*	14%	-5%
COc1ccc(-c2n[nH]c(=S)n2/N=C/C=C\c2ccccc2OC)cc1	-27%	18%	-5%
Cc1ccc(NC(=O)/C(=C/c2cccc([N+](=O)[O-])c2)NC(=O)C2CCCCC2)cc1	-2%	1%	0%
Cc1cc(NC(=O)CSc2ncnc3sc4c(c23)CCC(C)C4)no1 (stereo not drawn)	5µM*	0%	5%
CCN1CCN(Cc2c(O)ccc3c(=O)c(Oc4ccccc4C(C)C)c(C(F)(F)F)oc23)CC1	3%	·	-3%
CCOC(=O)Oc1ccc2c(=O)c(Oc3cccc(C)c3)coc2c1	-11%	-37%	-5%
COc1ccc(COc2cc(-c3cccc(OC)c3)nc3ccc(NC(=O)c4ccc(C)cc4)cc23)cc1	7.9µM*	19%	3%
CC(C)(C[C@@]1(C)NC(=O)NC1=O)OCc1ccccc1	1%	0%	3%
COc1cc2c(cc1OC)C(COc1cc(C)cc(C)c1)N(C(=O)c1ccc(S(=O)(=O)N3CCCC3)cc1)CC2 (stereo not drawn)	?	·	-1%
O=C1C=CC2=C3c4cc(O)c(O)cc4C[C@@]3(O)COC2=C1	-10%	·	-1%
O=C(N/N=C\c1ccc(CN(Cc2ccc(Cl)cc2)S(=O)(=O)c2ccccc2)o1)C(=O)Nc1ccc(F)cc1	7.9µM*	4%	2%
Cc1ccc(C(=O)NCC(=O)OC(C)C(=O)NCCC2=CCCCC2)cc1C (stereo not drawn)	?	-8%	22µM*
CCn1nnc(NC(=O)c2cccc(-c3cc4ccccc4oc3=O)c2)n1	1%	-18%	-2%
CC(=O)NCCc1nc2ccccc2n1CCOc1ccccc1C	·	-2%	·
O=[N+]([O-])c1ccc(O)c(/C=N/n2c(-c3ccccc3)n[nH]c2=S)c1	·	-134%	·
CC(=O)c1c(C)n([O-])c2ccc(C)cc2[n+]1=O	1.6µM*	-1%	0%
SMILES	Cruzain inh noDet	NS1 inh	Cruzain Triton
COc1ccc(OC(=O)c2nc(SCc3ccccc3C)ncc2Cl)cc1	?	·	-3%
CC(=O)COc1cc(C)cc2oc(=O)cc(-c3ccccc3)c12	·	14%	·
O=C1CSC2(C(=O)N(Cc3c(F)cccc3Cl)c3ccccc32)N1c1ccc(F)c(F)c1 (stereo not drawn)	-19%	·	-7%
O=C(NCCc1nc2ccccc2[nH]1)c1ccc(F)cc1	1.3µM*	0%	?
CCn1c(-c2ccccn2)nc2cc(S(=O)(=O)N(C)C)ccc21	·	-18%	·
COc1ccc(NS(=O)(=O)c2ccc(N3CCCC3)c(NC(=S)Nc3cccc(C)c3C)c2)cc1	?	26%	-17%
Cc1ccc2c(Cl)c(C(=O)Nc3ccc4c(c3)OCO4)sc2c1	20µM*	20%	-3%
COc1ccc(/C=N\NC(=O)COc2ccc(C(C)(C)C)cc2)cc1Cn1nc(C)cc1C	25µM*	9%	5%
O=C(Oc1ccc([N+](=O)[O-])cc1)c1cccnc1	9%	-2%	-4%
C(=N\Nc1nc2ccccc2[nH]1)/c1ccccc1	·	-2%	·
COc1ccc(NC2=CC(c3ccc(OC)c(OC)c3)N(c3ccc(OC)cc3)C2=O)cc1 (stereo not drawn)	?	8.9µM*	-3%
Cc1cccc2cc(CN(Cc3cccs3)C(=S)NCC3CCCO3)c(=O)[nH]c12 (stereo not drawn)	3%	-3%	-8%
COc1cccc(OC)c1-c1nn2c(-c3cc(-c4ccccc4)n[nH]3)nnc2s1	20µM*	6%	1.8µM*
COCCNC(=S)N/N=C/c1c2ccccc2cc2ccccc12	·	-4%	·
CC1CCCO1 (stereo not drawn)	-10%	·	-1%
CC1=C(C(=O)Nc2ccc(Cl)cc2)C(c2ccccc2C)n2ncc(C(=O)Nc3ccc(C)cc3)c2N1 (stereo not drawn)	32µM*	·	-4%
CC1Cc2ccccc2N1C(=O)CSc1nnc2c(n1)[nH]c1ccccc12 (stereo not drawn)	1%	0%	-1%
CCOC(=O)c1ccc(NC(=O)CC2C(=O)N(c3ccc(C)cc3)C(=O)N2C2CCCC2)cc1 (stereo not drawn)	6%	·	-7%
COC(=O)[C@@H]1C[C@H]1[C@@H](NS(=O)(=O)c1ccc2ccccc2c1)c1ccccc1	5%	·	-2%
Nc1nnnn1CCO	1%	3%	4%
Oc1csc(Cc2nc(-c3ccc(-c4ccccc4)cc3)cs2)n1	10µM*	6%	3%
N#CCOc1nc(N2CCCCC2)nc(N2CCCCC2)n1	·	-43%	·
Cc1ccc2c(c1)n([O-])c1c([n+]2=O)CCCC1	-4%	0%	6%
C[C@@H]1CC[C@H]2[C@H](C)C3[C@H](C[C@H]4[C@@H]5CC=C6C[C@@H](O)CC[C@@]6(C)[C@@H]5C[C@@H](O)[C@]34C)N2C1 (stereo partly drawn)	-6%	-6%	-3%
Cc1nn(CC(=O)Nc2ccc3c(c2)nc2n3CCOC2)c(=O)c2ccccc12	1%	-1%	3%
SMILES	Cruzain inh noDet	NS1 inh	Cruzain Triton
O=S(=O)(O)c1ccc2c(N=Nc3c(O)ccc4ccccc34)cccc2c1	24%	0%	-12%
Cc1cc(C)cc(-n2c(SCC(=O)Nc3ccc4c(c3)OCCO4)nc3c([nH]c4ccccc43)c2=O)c1	?	·	0%
CCOC(=O)N1CCC(c2nc3ccccc3[nH]2)CC1	-1%	2%	2%
Cc1cccc(NC(=O)Cn2nc(N3CCN(c4ccccc4)CC3)ccc2=O)c1C	?	·	-1%
CCn1nc(-c2ccccc2)c(-c2ccccc2)c(C(=O)Nc2ccc(S(N)(=O)=O)cc2)c1=O	?	·	-2%
CO[C@@H](CCOCc1ccccc1)C[C@H]1O[C@H](C(=O)OC(C)C)C=C[C@@H]1C	?	·	5%
COc1ccc(-c2cc(C(F)(F)F)nc(SCC(=O)Nc3sc4c(c3C#N)CCC4)n2)cc1	13µM*	13%	-11%
Cc1c(C(=O)N(C)c2cccc(C(F)(F)F)c2)sc2nc3n(c(=O)c12)CCCCC3	?	·	-12%
CC1CCN(c2ccc(/C=N\Nc3nncn3N)cc2[N+](=O)[O-])CC1	25µM*	-5%	-9%
CCOc1ccccc1CNC(=O)CSc1n[nH]c(-c2ccccc2Cl)n1	-1%	·	-2%
